Source: PubChem BioAssay AID504637 (National Center for Advancing Translational Sciences (NCATS), 2011)
Hit rate of the full screen: of about 1,100 compounds, about 430 (39%) were called active. About 44% were inconclusive and are not listed. The call rests on the fitted dose curve; in most records, active means well fitted inhibition curve with a large enough effect; inconclusive means small, poorly fitted or top-dose-only effect, or effect the other way; inactive means flat fitted curve, though single readings scatter. So high a share suggests a set chosen from earlier hits. Many of the other results were omitted from the sample, so actives are more common in it than they were.

Biological target: ATP-dependent 6-phosphofructokinase (Trypanosoma brucei brucei) (UniProt O15648)
Experiment: Inhibitors of T. brucei phosphofructokinase: Hit Validation; further: nearly all actives have a fitted effect of over 60% in size
Settings: purified T. brucei PFK, ADP-Glo luminescence, 45 min; series mostly up to 57.5 µM
Source text: NCGC Assay Overview: Various species of the protozoan family Trypanosomatidae are responsible for a range of serious human diseases in tropical and subtropical areas of the world. […] Many of the disorders caused by trypanosomatids are fatal if left untreated, but most currently used drugs are inefficient and toxic. […] Oxidative metabolism involving the mitochondrial tricarboxylic acid cycle and oxidative phosphorylation are repressed in these parasites, and recent RNA interference (RNAi) experiments have shown that even partial depletion of certain individual glycolytic enzymes can lead to the death of cultured parasites. One such glycolytic enzyme, phosphofructokinase (PFK), catalyzes the formation of fructose-1,6-bisphosphate (F1,6BP) and ADP from fructose-6-phosphate (F6P) and ATP, and in many metabolic circumstances makes an important contribution to the control of flux through the glycolytic pathway. As a specific glycolytic target, PFK is particularly attractive as it catalyzes the first irreversible step in glycolysis, and structural and kinetic studies have shown very substantial and essential differences from corresponding host enzymes, allowing for the discovery of parasite-selective inhibitors. The goal of this screen is to find small-molecule inhibitors of T. brucei PFK using a biochemical assay that measures PFK activity as a function of ADP production. A luminescence-based assay for T. brucei PFK activity has been developed which uses luciferase to detect production of ADP. Traditional luciferase-based nucleotide detection reagents rely on ATP production as a direct substrate for the luciferase reaction; however, PFK catalyzes the transfer of a phosphate from ATP to F6P, resulting in the net depletion of ATP. To directly measure the ADP product of the PFK reaction, we used the ADP-Glo detection kit (Promega), which utilizes two separate reactions to 1) deplete all remaining uncatalyzed ATP and 2) convert all remaining ADP to ATP, which is then detected through a traditional luciferase-coupled reaction. Compounds were screened as a concentration-titration series that ranged from 57uM to 0.7nM. 1. Verlinde, C.L., et al., Glycolysis as a target for the design of new anti-trypanosome drugs. Drug Resist Updat, 2001. 4(1): p. 50-65. 2. Albert, M.A., et al., Experimental and in silico analyses of glycolytic flux control in bloodstream form Trypanosoma brucei. J Biol Chem, 2005. 280(31): p. 28306-15. 3. […] J Mol Biol, 2009. 385(5): p. 1519-33. NIH Molecular Libraries Probe Production Network [MLPCN] NIH Chemical Genomics Center [NCGC] Grant: 1 R03 MH092153-01 PI Name: Malcolm Walkinshaw, University of Edinburgh
NCGC Assay Protocol Summary: Substrate buffer was dispensed into white, solid 1536-well plates at 3uL/well in 0.1M triethanolamine (TEA) buffer, pH 8.0, containing final concentrations of 5 mM MgCl2, 0.01% Tween20, 0.5 mM fructose-6-phosphate (F6P) and 0.1mM ATP. Then, 23 nL of compounds or DMSO were delivered to each well using a pin tool. One uL T. brucei PFK (0.1M TEA, 0.01% Tween20, 0.1% bovine serum albumin (BSA) and 1.25nM PFK, final concentrations) was then dispensed, and plates were incubated at room temperature for 45 min. The luminescent detection reagent, ADP-Glo (Promega), was then added in two steps: the first reagent, ADP-Glo (which converts remaining uncatalyzed ATP), was added at 2.5uL/well and incubated for ten minutes at room temperature, and the second component, Kinase Detection reagent (which converts ADP to ATP as a substrate for luciferase-based luminescence), was added immediately after at 5uL/well, followed by one final ten minute room temperature incubation. The plates were measured on a ViewLux plate reader for luminescent signal using a clear filter with a one second exposure. The %Activity was determined from the corrected luminescence values. […]
Potency means the concentration at half of the fitted maximal effect.

Sequence of ATP-dependent 6-phosphofructokinase (Trypanosoma brucei brucei) (O15648 whole entry, looked up): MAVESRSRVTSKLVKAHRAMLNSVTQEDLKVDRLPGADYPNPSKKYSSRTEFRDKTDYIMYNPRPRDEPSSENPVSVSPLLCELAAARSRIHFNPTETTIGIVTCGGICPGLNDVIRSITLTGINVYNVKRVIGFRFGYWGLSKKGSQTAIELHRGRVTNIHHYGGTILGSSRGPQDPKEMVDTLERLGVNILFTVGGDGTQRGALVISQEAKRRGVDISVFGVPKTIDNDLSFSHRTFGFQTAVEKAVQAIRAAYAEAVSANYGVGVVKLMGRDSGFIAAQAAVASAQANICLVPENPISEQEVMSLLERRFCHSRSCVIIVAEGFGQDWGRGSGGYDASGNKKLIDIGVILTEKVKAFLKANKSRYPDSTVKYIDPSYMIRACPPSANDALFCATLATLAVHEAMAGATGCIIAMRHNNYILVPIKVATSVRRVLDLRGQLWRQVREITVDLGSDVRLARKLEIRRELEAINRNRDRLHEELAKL

Row | SMILES | Potency
1 | CC(C)(C)c1nnc(NC(=O)C2c3ccccc3Oc3ccccc32)s1 | 26.9 µM (active)
2 | N#Cc1cccc(CSc2ncnc(N)n2)c1 | 26.9 µM (active)
3 | COC(=O)CC(=O)N1CCN(c2ccc(Cl)c(Cl)c2)CC1 | 26.9 µM (active)
4 | Cn1sc(=O)c2cc(S(=O)(=O)NC3CC3)ccc21 | 21.3 µM (active)
5 | OCCN1CCN(C(=S)c2ccc(-c3ccccc3)cc2)CC1 | 26.9 µM (active)
6 | O=C1CSC(=S)N1c1ccc(Cl)c(Cl)c1 | inactive
7 | CCn1nc(C(=O)NNS(=O)(=O)c2cc(/C=C/C(=O)O)cc(OC)c2OC)c2ccccc2c1=O | inactive
8 | O=C1CSC(=S)N1/N=C/c1ccc(O)c([N+](=O)[O-])c1 | inactive
9 | COc1ccc(N/C=C(\C2OC(=O)c3ccccc32)[N+](=O)[O-])cc1 (configuration not stated) | inactive
10 | Cc1ccc(-c2nn(-c3ccccc3)cc2/C=C2\SC(=S)N(CCCCCC(=O)O)C2=O)o1 | 30.1 µM (active)
11 | O=C(COC(=O)CCC(=O)c1cccs1)NCc1ccco1 | inactive
12 | Cc1nn(Cc2ccc(Cl)c(Cl)c2)c(C)c1NC(=O)c1cc(C2CC2)on1 | 12 µM (active)
13 | Cc1nc(N)nc(SCc2ccc([N+](=O)[O-])cc2)c1N | 19 µM (active)
14 | Cc1ccc(CC(=O)Nc2ccc(S(=O)(=O)N3CCOCC3)cc2)cc1C | inactive
15 | O=C(CSc1nc(O)c(Cc2ccccc2)c(=O)[nH]1)Nc1nc2c(s1)CCCC2 | 16.9 µM (active)
16 | O=[N+]([O-])/C=C/c1ccc2c(ccn2Cc2ccccc2)c1 | 23.9 µM (active)

Row | SMILES | Potency
17 | FC(F)(F)C1CCCN(c2nsc3ccccc23)C1 (configuration not stated) | 4.26 µM (active)
18 | O=C(Cc1ccc(Cl)c(Cl)c1)Nc1ccc(SC(F)F)cc1 | 23.9 µM (active)
19 | Cc1c(C)c2ccc(OCC(=O)N3CCN(c4cccc(Cl)c4)CC3)cc2oc1=O | 8.49 µM (active)
20 | Cc1cccc(-n2c(N)c(C(=O)N3CCN(C)CC3)sc2=S)c1 | 13.5 µM (active)
21 | C=CC1=C(C(=O)O)N2C(=O)[C@@H](NC(=O)/C(=N\OCC(=O)O)c3csc(N)n3)[C@H]2SC1 | 4.26 µM (active)
22 | O=c1ccnc(Nc2ccc(Cl)cc2)[nH]1 | 30.1 µM (active)
23 | O=C(NCc1ccc(Cl)c(Cl)c1)c1cccnc1 | 26.9 µM (active)
24 | C=C1c2c(Cl)ccc(O)c2C(O)=C2C(=O)[C@]3(O)C(O)=C(C(N)=O)C(=O)[C@@H](N(C)C)[C@@H]3[C@@H](O)C12 (some centres not stated) | inactive
25 | Cc1ccccc1CN1C[C@@H]2C[C@@H](c3cn(C)nc3-c3ccccc3)N3CCC[C@@]23C1=O | inactive
26 | O=C(Cc1ccc([N+](=O)[O-])cc1)N/N=C/c1ccco1 | 23.9 µM (active)
27 | O=c1[nH]c(=S)[nH]c2[nH]c(=S)[nH]c12 | 1.9 µM (active)
28 | Cc1ccc(NC(=O)c2cc(-c3ccc(C)o3)nc3ccccc23)nc1 | 12 µM (active)
29 | O=c1[nH]c2ccccc2n2c(-c3ccccc3)nnc12 | 13.5 µM (active)
30 | O=[N+]([O-])c1c(NCCO)cc(Sc2nc3ccccc3s2)c2nonc12 | 1.51 µM (active)
31 | C=C(C)C(=O)Nc1cccc(C2=NOC3(C2)C[C@H](C(N)=O)N(C(=O)C(c2ccccc2)c2ccccc2)C3)c1 (some centres not stated) | 1.9 µM (active)
32 | Cn1nnnc1NCc1ccc(Cl)c(Cl)c1 | 23.9 µM (active)
